Test [1] concerns XIP peptide (Xip251-270) binding. Briefly: small-molecule binders of XIP peptide, primary screen, biochemical, small-molecule microarray, fluorescence 635/667 nm, 0.1 µg/mL protein (AID 1182). The following applies: fluorescent protein binding, 635 nm, higher = more signal, called active from +8 up or from −8 down.
Test [2] concerns XIP peptide (Xip251-270). Nature of the test: small-molecule binders of XIP peptide, primary screen, biochemical, small-molecule microarray, fluorescence 635/667 nm, 0.5 µg/mL protein (AID 1183). The following applies: small-molecule microarray binding, fluorescence 635 nm; higher = more signal.
The nature of test [3]: Plasmodium falciparum growth inhibition, primary screen, strain 3D7, DAPI fluorescence, 100 nL (AID 1184).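 Note: parasites grown inside human red blood cells in medium with human serum.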 The following applies: P. falciparum 3D7 growth, 3 d, higher = more signal.
In test [4] the target is Homeobox protein Hox-A13 (Mus musculus) (UniProt Q62424). Briefly: inhibitors of HoxA13-DNA binding, primary screen, biochemical, fluorescence polarization, labeled oligonucleotide (AID 1185). As to conditions: 15 min, higher = more signal, called active from +8 up or from −8 down. (In fluorescence polarisation assays a small probe gives low polarisation when free and higher when bound to something large.)

Test [5] can be described thus: inhibitors of hydroxyurea-induced Chk1 phosphorylation, primary screen, imaging, HeLa, phospho-Chk1 antibody, percent positive cells (AID 1186). As to conditions: hydroxyurea-induced phospho-Chk1 immunofluorescence imaging, higher = more signal.
A short description of test [6]: inhibitors of hydroxyurea-induced Chk1 phosphorylation, primary screen, imaging, HeLa, phospho-Chk1 nuclear intensity (AID 1187). As to conditions: hydroxyurea-induced phospho-Chk1 immunofluorescence imaging, higher = more signal.

The structures appear in SMILES notation. The source made the active and inactive calls. Unless noted, the rule behind the calls is not given here.

Chain of Homeobox protein Hox-A13 (Mus musculus) (Q62424 whole entry, looked up): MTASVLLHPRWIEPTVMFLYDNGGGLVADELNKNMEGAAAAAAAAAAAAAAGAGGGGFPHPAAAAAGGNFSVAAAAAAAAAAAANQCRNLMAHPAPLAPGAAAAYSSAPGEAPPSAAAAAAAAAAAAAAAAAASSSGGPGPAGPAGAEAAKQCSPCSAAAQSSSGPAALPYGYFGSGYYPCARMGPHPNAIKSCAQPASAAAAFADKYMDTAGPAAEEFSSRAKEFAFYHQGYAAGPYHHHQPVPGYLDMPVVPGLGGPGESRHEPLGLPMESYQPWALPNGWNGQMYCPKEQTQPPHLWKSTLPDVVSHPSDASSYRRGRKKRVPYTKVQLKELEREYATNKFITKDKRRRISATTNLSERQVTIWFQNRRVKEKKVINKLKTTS

On to `COc1ccc(NC(=O)O[C@H]2[C@H](OC(=O)c3cc4ccccc4[nH]3)[C@@H](OC(=O)c3cc4ccccc4[nH]3)[C@@H](OC)O[C@@H]2CO)cc1`, for which the composite z-score in test [1] was 1.54 (inactive); in test [2], -0.135. Further, the z-score in test [3] was -2.16; in test [4] it was -3.86 (inactive); in test [5] it was -0.335 (inactive); in test [6] it was -0.331 (inactive).

With `C=CC[C@]1(C(N)=O)COC(c2ccc(OCCCO)cc2)=N1`, the composite z-score is -0.539 (inactive) in test [1] and -0.0487 in test [2]. Also, the z-score was 0.668 in test [3], -0.063 (inactive) in test [4], -0.551 (inactive) in test [5] and -0.351 (inactive) in test [6].

On to `COc1ccc(CCNC(=O)[C@@]2(c3ccc([N+](=O)[O-])cc3)CC(=O)N(CC34CC5CC(CC(C5)C3)C4)[C@@H]2c2ccc(CO)cc2I)cc1`, for which the composite z-score in test [1] is 0.417 (inactive); in test [2], 0.723. The z-score is -1.46 in test [3], -0.814 (inactive) in test [4], -0.155 (inactive) in test [5] and 0.022 (inactive) in test [6].

`C=CCN(Cc1ccccc1)C(=O)C(c1cccs1)N(C(=O)/C=C\C(=O)O)c1ccc(CCOCCO)cc1` (stereo not drawn): the composite z-score is -0.524 (inactive) in test [1] and 0.625 in test [2]. For the same compound, the z-score in test [3] is 0.155; in test [4] it was 0.12 (inactive); in test [5], -1.25 (inactive); in test [6] it was -0.565 (inactive).

Turning to `COCCCNC(=O)[C@@H]1c2ccccc2C(=O)N(Cc2ccccc2)[C@H]1c1ccc(CO)cc1`, the composite z-score is -0.267 (inactive) in test [1] and 0.401 in test [2]. Also, the z-score in test [3] is 0.207; in test [4] it was -1.77 (inactive); in test [5], -0.0813 (inactive); in test [6], -0.452 (inactive).

Take `O=C1[C@@]23C=C(Br)[C@H](C[C@@H]2COC3)[C@]12CO2`: the figures for the composite z-score in test [1] and in test [2] were -0.0125 (inactive) and -1.48, respectively. The z-score in test [3] was 1.81; in test [4], -7.3 (inactive); in test [5], 0.825 (inactive); in test [6], 0.343 (inactive).

As to `O=C1OCCC=C[C@H]2OC34C=CCN(c5ccc(Cl)cc5)C(=O)[C@H]3N(CCCO)C(=O)[C@@H]4C12` (stereo partly drawn), the composite z-score in test [1] was -0.869 (inactive); in test [2], -0.481. The z-score in test [3] was -1.83; in test [4], -3.2 (inactive); in test [5], -0.511 (inactive); in test [6], -0.536 (inactive).

For the compound `CCCNC(=O)[C@@]1(Sc2ccc(C)cc2)CC(=O)N(Cc2ccccc2C(F)(F)F)[C@@H]1c1ccc(CO)cc1I`, the composite z-score is -0.163 (inactive) in test [1] and 0.704 in test [2]. The z-score in test [3] was -1.69; in test [4], -1.3 (inactive); in test [5] it was -0.104 (inactive); in test [6] it was 0.0829 (inactive).

With `CCOC(=O)C1=C[C@@H](C(C)C)N(S(=O)(=O)c2ccc(C)cc2)[C@H]1c1ccccc1F`, the figures for the composite z-score in test [1] and in test [2] were 1.01 (inactive) and 0.489, respectively. The z-score in test [3] is -0.864; in test [4], -1.17 (inactive); in test [5] it was 0.503 (inactive); in test [6], 0.969 (inactive).

Regarding `COc1ccc(C(O)C2C=CC3C(=O)N(C)C(=O)C3N2NC(=O)OC(C)(C)C)c2ccccc12` (stereo not drawn), the values for the composite z-score in test [1] and in test [2] were 0.661 (inactive) and 0.744, respectively. The z-score in test [3] was -0.526; in test [4], -4.22 (inactive); in test [5] it was 0.667 (inactive); in test [6], 0.704 (inactive).

As for `COC(=O)[C@@]1(Cc2ccc(OC)cc2)[C@H]2c3cc(C(=O)N4CCCC4)n(Cc4nc5ccccc5[nH]4)c3C[C@H]2CN1C(=O)c1ccccc1`, the composite z-score in test [1] was 1.01 (inactive); in test [2], 0.636. In addition, the z-score is -1.22 in test [3], -2.23 (inactive) in test [4], 0.732 (inactive) in test [5] and 0.409 (inactive) in test [6].

In the case of `COCCCNC(=O)[C@]1(Cc2ccccc2)N=C(c2ccc(OCCCO)cc2)O[C@@H]1c1ccccc1CN=[N+]=[N-]`, the composite z-score was 1.88 (inactive) in test [1] and 0.711 in test [2]. Further, the z-score was -2.33 in test [3], -3.2 (inactive) in test [4], -0.6 (inactive) in test [5] and -0.537 (inactive) in test [6].

Consider `COc1ccc([C@H]2C[C@H]3C(Br)=C[C@@]2(CO)C(=O)[C@]32CO2)cc1`, for which the figures for the composite z-score in test [1] and in test [2] were -0.358 (inactive) and -0.311, respectively. In addition, the z-score in test [3] was 0.951; in test [4] it was -1.05 (inactive); in test [5], -0.0281 (inactive); in test [6], 0.202 (inactive).

As to `NC(=O)[C@@]1(Cc2ccccc2)N=C(c2ccc(OCCCO)cc2)O[C@H]1c1ccccc1`, the values for the composite z-score in test [1] and in test [2] were 1.08 (inactive) and -0.41, respectively. Besides, the z-score is -0.689 in test [3], -5.07 (inactive) in test [4], -0.18 (inactive) in test [5] and 0.135 (inactive) in test [6].

Take `COc1ccc([Si](C)(C)[C@@H]2[C@@H](CC(=O)N3CCC[C@H]3CO)O[C@]3(C(=O)N(Cc4cccc(I)c4)c4ccccc43)[C@H]2C)cc1`: the composite z-score in test [1] is 0.302 (inactive); in test [2], 0.572. Moreover, the z-score in test [3] is -2.28; in test [4], -3.72 (inactive); in test [5], -0.198 (inactive); in test [6], -0.353 (inactive).

As for `NCCCCCNC(=O)[C@H]1C[C@H]2C(=O)N[C@@H](Cc3ccccc3)C(=O)N2[C@H]1c1cccc(OCCO)c1`, the results for the composite z-score in test [1] and in test [2] were 1.51 (inactive) and 0.683, respectively. Moreover, the z-score in test [3] was -0.329; in test [4] it was -3.23 (inactive); in test [5] it was 0.0742 (inactive); in test [6], 0.304 (inactive).

On to `C=C(CCCC)/C(=C/C[C@@H](OC(C)=O)c1ccccc1OCCO)c1cc(C(=O)OC)ccc1OC`, for which the composite z-score in test [1] is -0.0324 (inactive); in test [2], 0.906. Also, the z-score in test [3] is -2.51; in test [4], -4.39 (inactive); in test [5] it was -0.402 (inactive); in test [6], 0.114 (inactive).

Take `CC(=O)NCCCC[C@@H]1NC(=O)[C@H]2C[C@@H](C(=O)NCCCCCNC(=O)CS)[C@@H](c3ccc(O)cc3)N2C1=O`: the composite z-score in test [1] is 0.184 (inactive); in test [2], 0.805. Moreover, the z-score was 0.147 in test [3], -3.02 (inactive) in test [4], 0.0401 (inactive) in test [5] and 0.176 (inactive) in test [6].

The values above are taken from PubChem BioAssay.
